aSyn 5UTR act = Activators working through SNCA 5'UTR binding (MLPCN); alpha-synuclein 5'UTR reporter, activators screen; activity score, % (tested at 7.5 µM), hits read low; 300,000 compounds, 7.1% hits; AID 1814; in the data active = activity score below about -60%
Of the large screens only hits and unclear results are named; the others gave an inactive call. A selection follows.

COc1ccc(/C=C2\N=C(SC)N(c3ccccc3OC)C2=O)cc1	aSyn 5UTR act -66.3
Cc1oc2c(c1C(=O)c1ccc(Cl)cc1)C(=O)C(=O)c1ccccc1-2	aSyn 5UTR act -87
Cc1ccc(/C=C/C2=NN(C)C(=O)CC2)cc1	aSyn 5UTR act -104.3
C=CCn1c(NCc2ccc(N(C)C)cc2)nc2ccccc21	aSyn 5UTR act -63.4
Cc1cc(C(=O)CSc2n[nH]c(N)n2)c(C)n1-c1ccc(F)cc1	aSyn 5UTR act -82.7
Cc1ccc(-c2nc3ncccn3c2Nc2ccc3c(c2)OCCO3)cc1	aSyn 5UTR act -64
Cc1nc2sc(-c3ccccc3)cc2c(=O)n1N	none
O=C(O)c1ccc(N/N=C/c2c[nH]c3ccccc23)cc1	none
O=C(CSc1ccc(-c2ccccn2)nn1)N1CCCCC1	aSyn 5UTR act -66.1
CCCn1cnc2c(cnn2-c2ccc(F)cc2)c1=O	aSyn 5UTR act -115.1
Cc1ccc(-n2ncc(Cl)c2C(=O)NC2CC2)cc1	aSyn 5UTR act -153
CC(=O)c1ccc(NCC2COc3ccccc3O2)c([N+](=O)[O-])c1 (stereo not given)	aSyn 5UTR act -179
CCOc1ccccc1NC(=O)c1ccc2[nH]c(C)c(C)c2c1	aSyn 5UTR act -91
COC(=O)N/N=C/c1ccc(Oc2ccccc2)cc1	aSyn 5UTR act -69
COc1cccc(C(=O)NC(=S)Nc2cccnc2)c1	aSyn 5UTR act -153
CCC1CCCCN1C(=O)CCCc1ccccc1 (stereo not given)	aSyn 5UTR act -105
Cc1ccc(SCC(=O)NC(C)(C)C)cc1	aSyn 5UTR act -66
COc1ccc(C2=NOC(C(=O)NCc3ccco3)C2)cc1 (stereo not given)	aSyn 5UTR act -77
COc1ccc(/C=C/C(=O)Nc2cc(C(F)(F)F)ccc2Cl)cc1	aSyn 5UTR act -62
CCOC(=O)C1CCN(c2ccc(-c3cccs3)nn2)CC1	aSyn 5UTR act -212
Brc1c(-c2ccc3c(c2)OCO3)nc2ncccn12	aSyn 5UTR act -84
O=C(N/N=C/c1c[nH]c2ccccc12)c1cc(-c2ccc(-c3ccccc3)cc2)n[nH]1	aSyn 5UTR act -145.6
Cc1ccc(NC(=O)c2[nH]cnc2C(=O)NN)cc1	aSyn 5UTR act -65
O=C(Cc1ccccc1)c1ccc2c(c1)OCCO2	aSyn 5UTR act -107.3
Oc1ccccc1/C=N/Nc1cccc2cccnc12	aSyn 5UTR act -233.8
Cc1ccc2c(c1)C1CN(C)CCC1N2C(=O)COc1ccc(N(C)C(=O)C(C)(C)C)cc1 (stereo not given)	aSyn 5UTR act -67
COc1ccc(NC(=S)Nc2ccc3snnc3c2)cc1	aSyn 5UTR act -107.5
COc1ccc(NC(=O)c2ccc3c(c2)OCO3)cc1Cl	aSyn 5UTR act -145
COc1ccc(NC(=O)Nc2ccc3c(c2)CCC3)cc1	aSyn 5UTR act -149
COc1ccc(-n2ncc3c(SCC(=O)N4CCN(c5ccccc5OC)CC4)ncnc32)cc1	aSyn 5UTR act -74
O=C(COC(=O)c1cccs1)c1ccc2c(c1)OCCO2	aSyn 5UTR act -176
O=c1c2ccccc2[nH]c(=S)n1CCc1ccccc1	aSyn 5UTR act -123
COc1cccc(CNc2ccc3c(c2)ncn3C(C)C)c1OC	aSyn 5UTR act -86.5
CC(C)CC(=O)Nc1ccc2oc(-c3ccncc3)nc2c1	aSyn 5UTR act -74
O=C(Oc1ccc2cc(Br)ccc2c1)N1CCCCCC1	aSyn 5UTR act -169.3
CCc1cccc(NC(=S)N2CCC(c3ccccc3)C2)c1 (stereo not given)	aSyn 5UTR act -88.4
COc1cccc(C(=O)NCc2ccc(-c3nc4ccccc4s3)cc2)c1	aSyn 5UTR act -109
CN1CCSc2ccc(C(=O)Nc3cc(F)ccc3F)cc21	aSyn 5UTR act -98
O=[N+]([O-])c1cccc(N/N=C/c2cccc(O)c2O)c1	aSyn 5UTR act -110
Clc1cnc(N/N=C/c2cccs2)c(Cl)c1	aSyn 5UTR act -192.6
COc1ccc(C)c2sc(N(CCCN(C)C)C(=O)c3ccc4c(c3)OCCO4)nc12	aSyn 5UTR act -97.0
COc1cc(/C=N/NS(=O)(=O)c2ccc(C)cc2)ccc1OCc1ccc(C(=O)O)cc1	none
O=C(c1ccc(-c2ccc(Cl)cc2Cl)o1)N1CCOCC1	aSyn 5UTR act -103.8
O=C(O)c1ccc(N=NNc2cccc([N+](=O)[O-])c2)cc1	aSyn 5UTR act -107
Cc1ccc(OCc2ccc(C(=O)Nc3nccs3)o2)cc1C	aSyn 5UTR act -110.2
CCCCCCCn1c(NC(=O)CC)nc2ccccc21	none
COc1ccc(-c2cc3ccc(OCC(N)=O)cc3oc2=O)cc1OC	aSyn 5UTR act -65
O=c1c2ccccc2nc(-c2ccco2)n1Cc1ccccc1	aSyn 5UTR act -214.1
COC(=O)Nc1nc(C)c(C(=O)c2ccccc2)s1	aSyn 5UTR act -105
O=C(Nc1ccc2nc(-c3ccccc3)[nH]c2c1)c1cccs1	aSyn 5UTR act -103.4
Nc1cc(Cl)nc(N/N=C/c2ccccc2[N+](=O)[O-])n1	aSyn 5UTR act -188
CCc1cc2c(=O)n3c(nc2s1)-c1[nH]c2ccc(OC)cc2c1CC3	aSyn 5UTR act -103
CC(=O)c1ccc(OCc2cc(C(=O)N3CCOCC3)no2)cc1	aSyn 5UTR act -154.3
Cc1ccccc1/C=C\c1nc2ccccc2c(=O)[nH]1	aSyn 5UTR act -142.2
Cc1ccc2nc(-c3cccc(NC(=O)c4ccco4)c3)[nH]c2c1	aSyn 5UTR act -121.2
O=Nc1c2nc3ccccc3n(O)c-2c2ccccc12	aSyn 5UTR act -129.0
COc1ccc(N2C(=O)c3ccccc3NC2c2ccc(OC)c(CSc3ccccn3)c2)cc1 (stereo not given)	aSyn 5UTR act -89
CC(=O)c1c(C)[nH]c(C(=O)Nc2ccc(C)cn2)c1C	none
O=C(Nc1ccc2c(c1)OCCO2)c1cccc(Br)c1	aSyn 5UTR act -150
O=[N+]([O-])c1ccc(-c2nc(=S)c3c(o2)CCCC3)cc1	aSyn 5UTR act -106.0
O=C(Nc1ccc2c3c(cccc13)CC2)c1ccc(Br)o1	aSyn 5UTR act -76.3
CC(C)OCCCNC(=O)c1ccc(Br)cc1	aSyn 5UTR act -73
CCCn1c(CN2CCN(C(=O)OCC)CC2)nc2cc(NC(=O)C(C)C)ccc21	aSyn 5UTR act -70
Nc1nc(SCc2ccccc2)[nH]c(=O)c1-c1ccccc1	aSyn 5UTR act -98.6
CCOc1ccc2nc(SCC3CC3(Cl)Cl)[nH]c2c1 (stereo not given)	aSyn 5UTR act -153
CN(C)c1ccc(Nc2ncnc3ccc(Br)cc23)cc1	aSyn 5UTR act -72
c1cn2cc(-c3ccc4c(c3)OCO4)nc2s1	aSyn 5UTR act -137
O=C(Nc1ccc(-c2noc(-c3cccs3)n2)cc1)c1cccnc1	aSyn 5UTR act -93.5
COc1ccc(NC(=O)Nc2nnc(C(C)C)s2)cc1	aSyn 5UTR act -135
Cc1ccc(N/N=C/c2ccncc2)cc1	aSyn 5UTR act -120
CCc1nnc(NC(=O)Nc2ccc(Cl)cc2)s1	aSyn 5UTR act -66
C/C(=N\Nc1ccc2nncn2n1)c1ccccn1	none
c1ccc(CCNc2nc3ccccc3s2)cc1	aSyn 5UTR act -80.6
CC(C)Oc1ccc(C2c3c(oc4ccccc4c3=O)C(=O)N2CCCN2CCOCC2)cc1 (stereo not given)	aSyn 5UTR act -76.0
CN(C)c1ccc(/C=N/NC(=O)c2ccn(C)n2)cc1	aSyn 5UTR act -114.8
CC(=O)c1ccc2oc3ccccc3c(=O)c2c1	aSyn 5UTR act -81.0
COc1cccc(C2=CC(c3cccc(OC)c3OC)n3nnnc3N2)c1 (stereo not given)	aSyn 5UTR act -294.6
CN1CCN(C(=O)c2ccc(COc3ccc(C(C)(C)C)cc3)o2)CC1	aSyn 5UTR act -99
O=C(NC(=S)Nc1nc2ccccc2s1)c1cccs1	aSyn 5UTR act -136.1
CN(C)c1ccc(C(=O)NCC2CCCO2)cc1 (stereo not given)	aSyn 5UTR act -107
CC(C)(C)OC(=O)N/N=C\c1ccc[nH]1	aSyn 5UTR act -77

Compound activity as filed in PubChem BioAssay.
